# A selection: hits, their analogues and other compounds. The true share with any hit is near 3.7%.
# Bead autofluor: compound fluorescence in toxin protease inhibitor counterscreen; actives 3.1% (n = 360,000); fluorescence intensity (no concentration beside the values); compound autofluorescence counterscreen, microsphere flow cytometry; stronger effect = higher value; in the data active = fluorescence intensity above about 16000
# BoNT F protease: BoNT F light chain protease inhibition. Multiplex microsphere protease cleavage assay, flow cytometry. inhibition, % at 10 µM. actives 0.22% (n = 360,000). AID 588497; in the data active = inhibition above about 35%, passing the limit was not always enough
# BoNT-A LC inh2: BoNT A light chain protease inhibition; multiplex microsphere protease substrate cleavage, flow cytometry; inhibition, % at 10 µM; actives 0.17% (n = 360,000); AID 588499
# Anthrax LF prot: anthrax lethal factor protease inhibition | actives 0.12% (n = 360,000) | P15917 | multiplex microsphere protease cleavage assay, LF | AID 588501 | inhibition, % at 10 µM
# MazF activator: activators of E. coli MazEF toxin-antitoxin RNase | P0AE70 | FAM/BHQ RNA-DNA oligo cleavage fluorescence, 5 h | activation, % at 20 µM | actives 0.32% (n = 350,000) | AID 504720; in the data active = activation above about 50%
# BoNTA LC inh 2: blocks botulinum neurotoxin A light chain protease. shares compounds with BoNT-A LC inh2. inhibition, % at 10 µM. multiplex microsphere protease cleavage assay, flow cytometry. AID 602325. actives 10% (n = 150); in the data active = inhibition above about 24%
# LF protease CP2: blocks anthrax lethal factor protease; multiplex microsphere protease cleavage assay; actives 7% (n = 150); AID 602327; inhibition, % at 10 µM; shares compounds with BoNT-A LC inh2; in the data active = inhibition above about 25%
# BoNTF LC inh 2: BoNT/F light chain protease inhibition; inhibition, % at 10 µM; shares compounds with BoNT-A LC inh2; actives 7% (n = 150); multiplex microsphere protease cleavage assay, flow cytometry; in the data active = inhibition above about 25%
# Numbers stand for hits; – = inactive; · = no result given. Cut-off read from the data, not from the text of the source, unless noted: active = inhibition above about 30%; inconclusive = no clear call, values can overlap the other calls; inactive = below that.
SMILES,Bead autofluor,BoNT F protease,BoNT-A LC inh2,Anthrax LF prot,MazF activator,BoNTA LC inh 2,LF protease CP2,BoNTF LC inh 2
CCCCC(=O)NC(c1ccc([N+](=O)[O-])cc1)c1c(O)ccc2ccccc12 (stereo not drawn),–,–,–,–,–,·,·,·
COc1ccc(-c2cc3c(c4c2ccn4C)C2CCC3C2)cc1OC (stereo not drawn),–,–,–,–,·,–,–,–
Cc1cc(C)c(S(=O)(=O)NCc2ccc3c(c2)cc(C)n3C)c(C)c1,–,–,78,–,–,–,–,–
CC(=O)Nc1ccc(S(=O)(=O)NCc2ccc3c(c2)cc(C)n3C)cc1,–,–,72,–,–,–,–,–
Cc1ccc(Oc2ncnc(N)c2[N+](=O)[O-])cc1,–,–,–,–,–,·,·,·
COc1ccc(S(=O)(=O)N2CCC(C)CC2)cc1N(C)S(=O)(=O)c1ccccc1,–,–,–,–,–,·,·,·
Cc1cc2cc(CNS(=O)(=O)c3ccc4ccccc4c3)ccc2n1C,–,–,47,–,–,–,–,–
Cn1ccc2c(-c3ccc(F)cc3F)cc3c(c21)C1CCC3C1 (stereo not drawn),–,–,–,–,·,–,–,–
Cc1ccccc1OCC(=O)OC(C(=O)c1ccccc1)c1ccccc1 (stereo not drawn),–,–,–,–,–,·,·,·
Cn1ccc2c(-c3ccc(F)nc3)cc3c(c21)C1CCC3C1 (stereo not drawn),–,–,50,37,·,33,32,–
Cc1ccc(S(=O)(=O)N/N=C2/CCCCC2C2CCCCC2)cc1[N+](=O)[O-] (stereo not drawn),–,–,–,–,–,·,·,·
Cn1ccc2c(-c3cccnc3)cc3c(c21)C1CCC3C1 (stereo not drawn),–,–,–,–,·,–,–,–
COc1ccc(-c2oc3c(OC)c(OC)c(OC)c(O)c3c(=O)c2OC)cc1OC,–,–,39,34,–,–,–,–

# High-throughput results: PubChem, several laboratories
